Bioassay records as filed in PubChem.
LmPK inhibitor: blocks Leishmania mexicana pyruvate kinase activity; Q27686; purified LmPK, Kinase-Glo ATP luminescence, 1 h; Potency, µM (top dose mostly 57.5 µM), hits mostly inhibitors; 290,000 compounds, 0.37% hits; AID 1721
Target sequence (Q27686 whole entry, looked up): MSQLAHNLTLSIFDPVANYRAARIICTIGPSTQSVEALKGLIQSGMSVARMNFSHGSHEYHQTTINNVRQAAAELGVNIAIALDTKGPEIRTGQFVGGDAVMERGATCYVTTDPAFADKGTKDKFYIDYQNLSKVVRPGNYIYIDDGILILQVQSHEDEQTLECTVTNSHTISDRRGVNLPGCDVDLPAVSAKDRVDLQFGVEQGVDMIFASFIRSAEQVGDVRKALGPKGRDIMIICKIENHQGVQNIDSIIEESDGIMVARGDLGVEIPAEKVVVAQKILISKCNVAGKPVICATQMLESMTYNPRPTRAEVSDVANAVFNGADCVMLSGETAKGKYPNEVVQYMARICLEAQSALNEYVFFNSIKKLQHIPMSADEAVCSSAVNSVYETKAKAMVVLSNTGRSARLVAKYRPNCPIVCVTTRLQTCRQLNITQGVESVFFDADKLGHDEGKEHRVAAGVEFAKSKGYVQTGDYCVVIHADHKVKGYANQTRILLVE
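0.1 nM LmPK, 0.5 mM PEP, 0.1 mM ADP; 50 mM imidazole pH 7.2, 7 mM MgCl2, 50 mM KCl; 1 h RT. Kinase-Glo luminescence readout, normalized to no-enzyme (full inhibition) and uninhibited wells.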
TbPYK inhibitor: inhibitors of Trypanosoma brucei pyruvate kinase; Potency, µM (titrated, usually from 76.8 µM), hits mostly inhibitors; TbPYK enzyme, Kinase-Glo Plus ATP luminescence, 45 min; 410,000 compounds, 0.12% hits; AID 624173; note: nearly all actives have a fitted effect of over 50% in size
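T. brucei PYK with substrate was exposed to pin-transferred compounds across a concentration series, then started with 130 uM ADP (final). After 45 min at room temperature, Kinase-Glo Plus luminescence was read, normalized and curve-fitted.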
SARS PLP yeast: inhibitors of SARS-CoV papain-like protease in yeast | S. cerevisiae expressing SARS-CoV PLpro, growth rescue | Potency, µM (top dose mostly 32.9 µM), actives largely listed as activators | 330,000 compounds, 0.19% hits; calls by dose curve; note: nearly all actives have a fitted effect of over 55% in size
NS1 function inh: blocks influenza NS1 protein function. 270,000 compounds, 0.4% hits. Potency, µM (doses to about 46.1 µM); calls by dose curve; note: actives are rising curves; nearly all actives have a fitted effect of over 50% in size
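Recovery from NS1-induced slow growth read by OD600 in budding yeast switched to galactose assay medium (pH 6.0, -URA) at 1:100 dilution. Compound 23 nl per well; the matching strain lacking NS1 serves as control.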
Sm TGR inh: blocks Schistosoma mansoni thioredoxin glutathione reductase | purified TGR, DTNB reduction, TNB absorbance 405 nm | Potency, µM (doses to about 114 µM), usual class: inhibitors | 360,000 compounds, 3% hits | AID 485364; note: nearly all actives have a fitted effect of over 60% in size
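First, TGR (20 nM dispensed) and NADPH were mixed with compound. Second, a 15 min room-temperature incubation followed. Third, further NADPH and then DTNB were added to start the reaction. Finally, TNB absorbance was monitored kinetically.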
RE007 growth inh: less growth of the S. pombe RE007 Vpr strain; AID 651644; Potency, µM (doses to about 92.2 µM), hits mostly inhibitors; 360,000 compounds, 0.21% hits; S. pombe RE007 Vpr strain, BacTiter-Glo ATP luminescence, 24 h; active = well fitted falling curve with a large enough effect; inconclusive = small, poorly fitted or top-dose-only effect; inactive = no such curve, though single readings can be large or run the other way; note: nearly all actives have a fitted effect of over 50% in size
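Fission yeast RE007 carrying one integrated HIV-1 vpr copy, seeded at OD 0.01 in PMG+AL medium with 23 nL pinned compound. Grown 24 h at 30 degrees; viability read by BacTiter-Glo luminescence after 5 min.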
Large screens that a line does not name were inactive. The list is not random: actives were taken first. Their share in the collection is about 3.3%. Unless noted, calls come from the whole dose curve; as a rule, active = well fitted curve in the direction sought with a large enough effect; inconclusive = small, poorly fitted or top-dose-only effect, or another doubt; inactive = no such curve, though single readings can be large; an effect the other way counts as inactive or inconclusive.

Cc1ccc(S(=O)(=O)c2nc(S(C)(=O)=O)sc2N2CCCCCC2)cc1	none
CN(C)CCCNc1c2c(nc3ccc(Cl)cc13)CCCC2	none (no result: LmPK inhibitor, TbPYK inhibitor, SARS PLP yeast, Sm TGR inh, RE007 growth inh)
Cc1cccc(S(=O)(=O)c2c(N)n(Cc3ccco3)c3nc4ccccc4nc23)c1	Sm TGR inh 18µM
CCOC(=O)CNc1nnc(SCC(=O)OCC)[nH]c1=O	Sm TGR inh 56.2µM
O=C(Cc1ccccc1)Nc1nnc2n1CCS2	none (no result: LmPK inhibitor, SARS PLP yeast, NS1 function inh, RE007 growth inh)
Cc1ccc(S(=O)(=O)Cn2nnnc2CN(Cc2ccco2)CC2CCCO2)cc1 (stereo unspecified)	Sm TGR inh 28.2µM
COc1ccc(S(=O)(=O)n2nc(OC(=O)c3ccco3)cc2N)cc1	Sm TGR inh 22µM
Cc1ccc(-c2nc3c(c(=O)[nH]c(=O)n3Cc3ccccc3)n2C)o1	Sm TGR inh 3.5µM (no result: NS1 function inh)
COc1ncccc1-c1nnn(-c2ccc(Cl)nc2)n1	Sm TGR inh 25µM
Cc1cccc(NC(=O)c2cc3ccccc3o2)c1	LmPK inhibitor 14.1µM
CCOc1cc(CN2CCC(n3nccc3NC(=O)C3CC3)CC2)ccc1O	Sm TGR inh 40µM
Cc1ccc(Nc2cc(C(=O)NC3CCCC3)c3ccccc3n2)cc1C	none (no result: LmPK inhibitor, SARS PLP yeast, NS1 function inh, RE007 growth inh)
CCCOc1ccc(CNC(=O)Cn2ncn3c(cc4sc(CC)cc43)c2=O)cc1	none (no result: LmPK inhibitor, SARS PLP yeast, NS1 function inh, RE007 growth inh)
COc1ccc(CCN2CCCC(CN(C)Cc3cc(Cl)c(O)c(OC)c3)C2)cc1 (stereo unspecified)	Sm TGR inh 50.1µM
O=C(Nc1cccc(Br)c1)c1cc2ccccc2o1	LmPK inhibitor inconclusive, RE007 growth inh inconclusive
COC(=O)c1ccc(N/C=C\C(=O)c2ccc3c(c2)OCO3)cc1	none
Cc1[nH]n(-c2ccccc2)c(=O)c1C=Nc1cccc2cccnc12	none (no result: SARS PLP yeast)
CC(C)C(c1nnnn1Cc1ccco1)N1CCC(C(N)=O)CC1 (stereo unspecified)	Sm TGR inh 45µM
CC(=O)NCc1ccc2[nH]c(C)cc2c1	Sm TGR inh 40µM
NNC(=O)CN1C(c2cccc(Cl)c2)=Nc2ccc(Br)cc2C1c1ccccc1 (stereo unspecified)	none
Oc1ccc2ccccc2c1C1Nc2cccc3cccc(c23)N1	none
COc1ccc(N=C2NC(=O)/C(=C/C=C/c3ccccc3)S2)cc1	none
CCCOc1ccc(C2C(=O)N(C3CCCCCC3)CC(=O)N2C(C)C)cc1OC (stereo unspecified)	none (no result: LmPK inhibitor, SARS PLP yeast, NS1 function inh, RE007 growth inh)
COc1cccc(CNC(=O)CC2C(=O)NCCN2Cc2ccoc2)c1OC (stereo unspecified)	Sm TGR inh 20µM
O=C(/C=C/c1ccco1)N1CCC(Cc2ccccc2)CC1	Sm TGR inh 20µM (no result: NS1 function inh)
COc1ccc(OCC(=O)NC(=S)Nc2ccc(S(=O)(=O)Nc3cc(OC)nc(OC)n3)cc2)cc1	Sm TGR inh inconclusive
O=C(CCNc1cccc(F)c1)c1cc2ccccc2o1	Sm TGR inh 0.355µM (no result: NS1 function inh)
COc1cccc(NC(=S)Nc2cccnc2)c1	Sm TGR inh 39.8µM
CCn1c(=O)cc(SCC(=O)NCc2ccccc2OC)c2ccccc21	none (no result: LmPK inhibitor, SARS PLP yeast, NS1 function inh, RE007 growth inh)
COc1cccc(N2CCN(C(=O)/C=C/c3ccco3)CC2)c1	Sm TGR inh 22.4µM (no result: NS1 function inh)
COc1ccc(Cn2c3nc4ccccc4nc3c3c(=O)n(Cc4ccco4)cnc32)cc1	NS1 function inh 8.9µM, Sm TGR inh 16µM (no result: TbPYK inhibitor, RE007 growth inh)
O=C(/C=C\Nc1cccc(F)c1)c1ccc2c(c1)OCO2	LmPK inhibitor 12.6µM, RE007 growth inh inconclusive
O=C(Nc1ccccc1)c1cccc(S(=O)(=O)N2CCCCC2)c1	none (no result: TbPYK inhibitor)
Cc1ccc2c(c1)c1c3n2CCN=C3CCC1	none
CCOC(=O)/C(C(C)=O)=C1/OC(=O)c2ccccc21	Sm TGR inh 11µM
CC(=O)Nc1cccc(NC(=O)c2c(-c3ccccc3)c(-c3ccccc3)nn(C)c2=O)c1	none (no result: LmPK inhibitor, SARS PLP yeast, NS1 function inh, RE007 growth inh)
CCCC(O)(CCN1CCCCC1)c1ccc(OCC)cc1 (stereo unspecified)	Sm TGR inh 4µM
